PubChem BioAssay
Results filed as inconclusive are left out. The list shows a part of the results. Calls of active or inactive are those of the source. Rule as the data show it, unless noted: active = binding response below about 72% or above about 130%; inactive = in between.

What was measured:
[1] = rapamycin-like changes in RPL19A-GFP expression – cell-based, S. cerevisiae, multiplex flow cytometry, primary screen (AID 1862; in the data active = percent of DMSO control GFP below about 86%;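 also: lower values mimic rapamycin by blocking the RPL19A rise seen in DMSO cells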); settings: S. cerevisiae RPL19A-GFP strain, flow cytometry fluorescence, 3 h; at 10 µM; stronger effect = lower value
[2] = TOR pathway GLN3 branch reporter MEP2-GFP changes – S. cerevisiae, multiplex flow cytometry, primary screen (AID 1867;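 active = GFP response, as percent of the DMSO control, above the screen-wide mean plus 3 SD, about 139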;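 also: median GFP channel fluorescence of barcode-gated MEP2-GFP cells measured by flow cytometry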); settings: S. cerevisiae MEP2-GFP strain, 3 h, at 10 µM, stronger effect = higher value, 100% means same as DMSO wells
[3] = TOR pathway RTG branch CIT2 reporter changes – S. cerevisiae, GFP fusion, multiplex flow cytometry, primary screen (AID 1870;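 active = percent response above a set limit, the screen-wide mean plus 3 SD, cut at about 130% in these data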;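 also: barcoded CIT2-GFP strain pooled with four other GFP strains with rapamycin as positive control; median GFP fluorescence per well over plate mean of DMSO wells so 100% = DMSO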); settings: S. cerevisiae CIT2-GFP expression, 3 h, at 10 µM, stronger effect = higher value
[4] = TOR pathway LAP4-GFP level changes – S. cerevisiae, multiplex flow cytometry, primary screen (AID 1873;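 active = GFP signal, as percent of the solvent control, above the screen mean plus 3 SD, about 149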); settings: S. cerevisiae LAP4-GFP expression, 3 h, at 10 µM, stronger effect = higher value
[5] = yeast AGP1-GFP level changes, GLN3 branch – cell-based, multiplex flow cytometry, S. cerevisiae, primary screen (AID 1887;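 active = GFP signal above the screen-wide mean plus 3 SD, that is over about 124.5% of the solvent control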;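 also: AGP1-GFP fusion strain of S. cerevisiae within a five-strain barcoded multiplex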); settings: 3 h, at 10 µM, stronger effect = higher value
[6] = hit retest on RPL19A-GFP reporter strain – cell-based, S. cerevisiae, flow cytometry, cherry picks, mother/daughter gates, confirmation (AID 2270;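 active = GFP response below 50% of the DMSO control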); settings: 3 h, at 10 µM, stronger effect = lower value, 100 = same GFP as DMSO wells
[7] = yeast TOR pathway reporter LAP4-GFP change – cell-based, cherry picks, flow cytometry, mother/daughter gates, confirmation (AID 2271;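 active = GFP response above 150% of the DMSO control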;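 also: ratio of sample to DMSO plate mean so 100% equals DMSO level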); settings: S. cerevisiae LAP4-GFP strain, 3 h, at 10 µM, stronger effect = higher value, 100 means same as DMSO control
[8] = TOR pathway reporter MEP2-GFP, retest of hits – S. cerevisiae, flow cytometry GFP, cherry picks, confirmation (AID 2272;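 active = GFP response above 150% of the DMSO control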;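 also: ratio of well signal to plate DMSO mean so 100% equals DMSO level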); settings: S. cerevisiae MEP2-GFP strain, 3 h, at 10 µM, stronger effect = higher value
[9] = yeast AGP1-GFP fluorescence change, single-dose – cell-based, flow cytometry, S. cerevisiae, cherry picks, confirmation (AID 2273;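 active = GFP response above 150% of the DMSO level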;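 also: median GFP channel fluorescence over the whole cell population gate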); settings: S. cerevisiae AGP1-GFP strain, 3 h, at 10 µM
[10] = TOR pathway CIT2 reporter hit retest – S. cerevisiae, GFP fusion, cherry picks, mother/daughter gates, confirmation (AID 2274;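 active = GFP response above 150% of the DMSO level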); settings: S. cerevisiae CIT2-GFP strain, flow cytometry, 3 h, at 10 µM, stronger effect = higher value
[11] = reduced mouse 2C T cell binding to pMHC/ICAM-1 vesicles – MLPCN validation set, flow cytometry, LFA-1/ICAM-1 modulator project, pilot screen (AID 2523;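 active = response below a set limit, under 55% cells CD8-positive and vesicle-bound, and CD8 cells' 90th-percentile brightness under 279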;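 as to vesicle binding response: mean PE anti-B7-1 fluorescence of CD8+ cells relative to row control; 100% = QL9-loaded vesicles with DMSO vehicle in the same plate row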); settings: 2C mouse CD8+ T cells, at 7 µM, stronger effect = lower value; double positive events: measured here: CD8+/vesicle+ event percentage
[12] = target: Integrin beta-1 (Homo sapiens) + Integrin alpha-4 (Homo sapiens) (UniProt P13612+P05556); assay: alpha4beta1 integrin LIBS antibody binding reduction – U937 cells, HUTS-21 mAb, flow cytometry, validation set, VLA-4 allosteric modulator project, pilot screen (AID 2674;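 active = inhibition above 50%, about 3 SD of the validation set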;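 also: antibody binding induced by the VLA-4 ligand LDV present at three times its Kd; 0% = LDV ligand with antibody and no compound and 100% = antibody without LDV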); settings: HUTS-21 LIBS mAb binding, at 6.7 µM, stronger effect = higher value, binding induced by LDV ligand
[13] = calorie-restriction mimetic ROS inhibitors, yeast – validation compound set, pilot screen (AID 2706;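 active = superoxide response below 65% of plate, a cut near 3 SD across the whole screen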;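 also: yeast exposed to compound for one week at 30 degrees C before staining; 100% = mean of all compound wells on the same plate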); settings: S. cerevisiae aging, superoxide DHE fluorescence; at 10 µM; stronger effect = lower value
[14] = target: Beta-adrenergic receptor kinase 1 (Homo sapiens) (UniProt P25098); assay: GRK2 binders displacing RNA aptamer, biochemical, validation, human GRK2, bead flow cytometry (AID 488806;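 active = aptamer binding inhibition above 30%, about 3 SD of noise from non-fluorescent compounds; inactive = inhibition at or below 30%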); settings: bead-bound GRK2, FAM-aptamer displacement, at 10 µM, stronger effect = higher value
[15] = target: Beta-2 adrenergic receptor (Homo sapiens) (UniProt P07550); assay: agonist-induced loss of surface beta2AR – cell-based, FAP fluorogen, flow cytometry, validation set, pilot screen (AID 504459;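 active = percent response above 42, roughly 3 SD of non-fluorescent test compounds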;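 also: agonist-driven loss of surface beta2AR via internalization measured by FAP dye flow cytometry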); settings: Am2.2-beta2AR cells, at 10 µM, stronger effect = higher value
[16] = target: AP-2 complex subunit beta (Homo sapiens) (UniProt P63010); assay: beta-arrestin/AP2 interaction blockers – biochemical, validation set, GST-AP2 beads, flow cytometry, pilot screen (AID 504541;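 active = inhibition above 54%, about 3 SD of non-fluorescent compounds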;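 also: AP2 carries R879A mutation and is captured from E. coli lysate; bead-bound FITC arrestin peptide fluorescence measuring arrestin peptide binding to AP2; 0% = DMSO wells and 100% = excess unlabeled arrestin peptide control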); settings: FITC arrestin peptide, at 10 µM, stronger effect = higher value, AP2 beta2 appendage fragment, R879A mutant
[17] = cytosolic pH regulators acting via V-ATPase – S. cerevisiae, pHLuorin, HTS validation (AID 504600; in the data active = response above about 15%;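 also: plate controls were DMSO for no effect and reference compound for full effect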); settings: V-ATPase proton transport, at 10 µM, stronger effect = higher value
[18] = system: anti-desmoglein-3 scFv antibody binding to human DSG3; assay: blockers of pathogenic pemphigus antibody–desmoglein-3 binding – biochemical, validation compound set, bead-based, flow cytometry, pilot screen (AID 588368;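 active = binding below the plate cutoff, the plate median minus 3 SD, with a reading above zero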;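 also: signal is the median channel fluorescence of bead-bound GFP antibody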); settings: Protein G beads, DSG3-Fc, scFv-GFP binding, at 10 µM, stronger effect = lower value
[19] = Nile Red efflux blockade in pump-expressing yeast – validation compound set, multiplex, phenotypic, pilot screen (AID 588506;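 active = efflux inhibition above 0.42, the validation set average plus 4 SD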;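 also: Nile Red retained in cells so higher fluorescence means more efflux inhibition; 0 = negative control wells and 1 = enniatin B 25 µM full block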); settings: S. cerevisiae pump-expressing triplex, Nile Red efflux flow cytometry; at 10 µM; stronger effect = higher value; the pumps come from Candida albicans
[20] = target: ATP-binding cassette sub-family B member 6 (Homo sapiens) (UniProt Q9NP58); assay: blockers of ABCB6-driven porphyrin uptake – K562-ABCB6 cells, flow cytometry, validation set, pilot screen (AID 588550;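 active = inhibition above the screen-wide mean plus 3 SD, about 51%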;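 also: 0% = DMSO wells and 100% = benzethonium chloride 70 µM positive control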); settings: K562-ABCB6 porphyrin accumulation, 1 h, at 10 µM, stronger effect = higher value
[21] = AML differentiation inducers, ER-HoxA9 marrow cells – cell-based, GFP/MAC1 double positive, flow cytometry, validation set, primary screen (AID 588685;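 active = differentiation response of at least 50%, scaled between solvent and reference control, from cells with both markers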;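 also: compound exposure lasts four days before antibody staining and flow analysis; 0% = DMSO wells and 100% = 5 µM fulvestrant positive control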); settings: stronger effect = higher value, normalized: vehicle 0, fulvestrant 100
[22] = target: Regulator of G-protein signaling 16 (Homo sapiens) (UniProt O15492); assay: small molecules altering RGS protein interactions with GNAO1 – biochemical, multiplexed beads, flow cytometry, RGS4/7/8/16/19, primary screen (AID 1504); settings: multiplexed bead flow cytometry, measured here: RGS16 interaction, at 10 µM;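 also: fluorescently labeled Galpha-o bound to GDP with aluminium fluoride binding biotinylated RGS beads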
[23] = target: Regulator of G-protein signaling 19 (Homo sapiens) (UniProt P49795); assay: as above; settings: multiplexed bead flow cytometry, measured here: RGS19 interaction, at 10 µM
[24] = target: Regulator of G-protein signaling 7 (Homo sapiens) (UniProt P49802); assay: as above; settings: multiplexed bead flow cytometry, measured here: RGS7 interaction, at 10 µM
[25] = target: Regulator of G-protein signaling 8 (Homo sapiens) (UniProt P57771); assay: as above; settings: multiplexed bead flow cytometry, measured here: RGS8 interaction, at 10 µM
[26] = interference with biotin-avidin bead interaction – biochemical, flow cytometry, bead-based, counter-screen for RGS protein interaction modulators (AID 1783;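 active = inhibition above 50%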;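 also: median green fluorescence of gated singlet beads compared with DMSO control wells; 0% = DMSO wells and 100% = complete loss of bead fluorescence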); settings: streptavidin beads, fluorescein-biotin binding; at 10 µM, stronger effect = higher value
[27] = target: Guanine nucleotide-binding protein G(o) subunit alpha (Homo sapiens) (UniProt P09471); assay: retest of RGS8-Galphao interaction hits – biochemical, multiplexed bead flow cytometry, single concentration, confirmation (AID 1836); settings: bead-based flow cytometry RGS8-Galphao binding, fluorescence; at 10 µM; actives lie on both sides;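 also: Galphao activated as GDP AlF4 complex before binding bead RGS8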
[28] = target: Guanine nucleotide-binding protein G(o) subunit alpha (Homo sapiens) (UniProt P09471); assay: retest of RGS7-Galphao interaction hits – biochemical, multiplexed bead flow cytometry, single concentration, confirmation (AID 1837; in the data active = response below about 75% or above about 130%; inactive = in between;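 also: fluorescent Galphao activated with GDP and aluminum fluoride binding bead-coupled RGS7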); settings: bead-based flow cytometry RGS7-Galphao binding; at 10 µM; actives lie on both sides
[29] = target: Regulator of G-protein signaling 16 (Homo sapiens) + Guanine nucleotide-binding protein G(o) subunit alpha (Homo sapiens) (UniProt O15492+P09471); assay: RGS16 and Galphao interaction regulators – biochemical, single concentration, multiplexed bead flow cytometry, confirmation (AID 1838; in the data active = response below about 74% or above about 130%; inactive = in between;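 also: Galphao activated as the GDP aluminium fluoride complex binding bead-coupled RGS16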); settings: bead-based flow cytometry, at 10 µM, actives lie on both sides
[30] = target: Guanine nucleotide-binding protein G(o) subunit alpha (Homo sapiens) (UniProt P09471); assay: RGS4 and Galphao interaction regulators – biochemical, single concentration, multiplexed bead flow cytometry, confirmation (AID 1840; in the data active = binding response below about 74% or above about 130%; inactive = in between); settings: at 10 µM, actives lie on both sides
[31] = target: Guanine nucleotide-binding protein G(o) subunit alpha (Homo sapiens) + Regulator of G-protein signaling 19 (Homo sapiens) (UniProt P09471+P49795); assay: RGS19 interaction with Gαo, hit retest – biochemical, single point, multiplexed bead flow cytometry, confirmation (AID 1841; in the data active = response below about 50% or above about 160%; inactive = in between;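 also: 100% = no compound control and 0% = blank background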); settings: bead-based flow cytometry RGS19-Galphao binding; at 10 µM; actives lie on both sides
[32] = measured here: daughter cell gate
[33] = measured here: mother cell gate
[34] = measured here: daughter cell gate response
[35] = measured here: mother cell gate response

Chain of Guanine nucleotide-binding protein G(o) subunit alpha (Homo sapiens) (P09471 whole entry, looked up): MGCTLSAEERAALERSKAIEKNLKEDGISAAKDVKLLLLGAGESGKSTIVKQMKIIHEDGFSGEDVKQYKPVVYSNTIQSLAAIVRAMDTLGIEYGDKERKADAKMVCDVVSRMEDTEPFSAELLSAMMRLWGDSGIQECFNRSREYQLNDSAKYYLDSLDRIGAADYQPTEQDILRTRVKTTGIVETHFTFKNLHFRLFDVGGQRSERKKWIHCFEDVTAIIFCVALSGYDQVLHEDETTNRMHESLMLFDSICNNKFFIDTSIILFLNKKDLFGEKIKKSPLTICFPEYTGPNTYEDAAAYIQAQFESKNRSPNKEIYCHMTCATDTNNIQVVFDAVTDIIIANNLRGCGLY
Chain of Guanine nucleotide-binding protein G(o) subunit alpha (Homo sapiens) + Regulator of G-protein signaling 19 (Homo sapiens) (P09471 whole entry, looked up): as above
Chain of Guanine nucleotide-binding protein G(o) subunit alpha (Homo sapiens) + Regulator of G-protein signaling 19 (Homo sapiens) (P49795 whole entry, looked up): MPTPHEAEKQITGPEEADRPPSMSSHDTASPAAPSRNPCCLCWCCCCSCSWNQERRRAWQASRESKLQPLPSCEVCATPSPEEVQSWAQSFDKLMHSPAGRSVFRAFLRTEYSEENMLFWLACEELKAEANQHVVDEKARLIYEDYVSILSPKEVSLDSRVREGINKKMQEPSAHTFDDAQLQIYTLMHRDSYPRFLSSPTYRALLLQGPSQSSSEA
Chain of Regulator of G-protein signaling 16 (Homo sapiens) + Guanine nucleotide-binding protein G(o) subunit alpha (Homo sapiens) (O15492 whole entry, looked up): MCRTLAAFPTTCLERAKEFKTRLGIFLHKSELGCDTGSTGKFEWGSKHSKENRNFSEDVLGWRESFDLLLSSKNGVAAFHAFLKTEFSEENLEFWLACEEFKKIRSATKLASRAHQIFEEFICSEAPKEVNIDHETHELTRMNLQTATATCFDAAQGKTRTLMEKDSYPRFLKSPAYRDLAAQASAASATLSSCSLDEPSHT
Chain of Regulator of G-protein signaling 16 (Homo sapiens) + Guanine nucleotide-binding protein G(o) subunit alpha (Homo sapiens) (P09471 whole entry, looked up): as the sequence (P09471 whole entry, looked up) above
Chain of Beta-adrenergic receptor kinase 1 (Homo sapiens) (P25098 whole entry, looked up): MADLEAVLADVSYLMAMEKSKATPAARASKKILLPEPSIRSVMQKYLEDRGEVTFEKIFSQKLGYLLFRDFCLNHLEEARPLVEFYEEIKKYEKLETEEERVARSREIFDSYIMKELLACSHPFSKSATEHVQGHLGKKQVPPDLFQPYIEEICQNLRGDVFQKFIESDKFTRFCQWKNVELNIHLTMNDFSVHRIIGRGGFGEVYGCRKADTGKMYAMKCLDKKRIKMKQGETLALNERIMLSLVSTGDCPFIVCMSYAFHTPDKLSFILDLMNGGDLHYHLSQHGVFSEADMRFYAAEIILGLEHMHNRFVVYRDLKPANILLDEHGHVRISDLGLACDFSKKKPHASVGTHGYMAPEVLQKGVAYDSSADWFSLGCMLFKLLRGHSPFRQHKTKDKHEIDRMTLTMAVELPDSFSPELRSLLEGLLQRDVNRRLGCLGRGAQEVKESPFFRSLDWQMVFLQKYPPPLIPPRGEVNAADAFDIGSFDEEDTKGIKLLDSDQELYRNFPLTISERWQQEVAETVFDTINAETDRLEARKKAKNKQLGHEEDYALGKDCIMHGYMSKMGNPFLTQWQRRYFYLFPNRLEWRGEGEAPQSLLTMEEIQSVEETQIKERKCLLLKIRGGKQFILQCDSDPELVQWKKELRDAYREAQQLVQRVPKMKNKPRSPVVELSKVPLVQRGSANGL
Chain of Integrin beta-1 (Homo sapiens) + Integrin alpha-4 (Homo sapiens) (P05556 whole entry, looked up): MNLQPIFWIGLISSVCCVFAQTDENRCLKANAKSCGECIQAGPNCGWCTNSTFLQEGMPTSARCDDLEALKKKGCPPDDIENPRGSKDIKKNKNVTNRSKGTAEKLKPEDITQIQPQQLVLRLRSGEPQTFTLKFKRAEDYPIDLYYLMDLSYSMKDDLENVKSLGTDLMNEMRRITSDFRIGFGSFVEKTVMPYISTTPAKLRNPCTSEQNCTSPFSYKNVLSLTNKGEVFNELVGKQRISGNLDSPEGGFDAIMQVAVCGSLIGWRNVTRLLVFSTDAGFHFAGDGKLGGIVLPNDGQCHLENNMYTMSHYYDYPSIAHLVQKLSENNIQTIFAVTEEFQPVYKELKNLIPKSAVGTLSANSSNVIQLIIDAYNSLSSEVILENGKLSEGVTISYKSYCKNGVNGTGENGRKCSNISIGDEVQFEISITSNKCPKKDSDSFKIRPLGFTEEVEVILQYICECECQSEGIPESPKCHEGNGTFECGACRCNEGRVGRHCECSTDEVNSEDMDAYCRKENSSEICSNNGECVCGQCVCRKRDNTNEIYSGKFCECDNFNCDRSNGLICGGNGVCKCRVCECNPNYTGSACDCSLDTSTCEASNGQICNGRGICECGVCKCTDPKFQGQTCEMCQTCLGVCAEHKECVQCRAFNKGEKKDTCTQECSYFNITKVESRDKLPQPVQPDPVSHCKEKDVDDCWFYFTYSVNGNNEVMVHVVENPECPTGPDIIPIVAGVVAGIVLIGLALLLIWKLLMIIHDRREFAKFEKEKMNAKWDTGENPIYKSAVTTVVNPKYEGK
Chain of Integrin beta-1 (Homo sapiens) + Integrin alpha-4 (Homo sapiens) (P13612 whole entry, looked up): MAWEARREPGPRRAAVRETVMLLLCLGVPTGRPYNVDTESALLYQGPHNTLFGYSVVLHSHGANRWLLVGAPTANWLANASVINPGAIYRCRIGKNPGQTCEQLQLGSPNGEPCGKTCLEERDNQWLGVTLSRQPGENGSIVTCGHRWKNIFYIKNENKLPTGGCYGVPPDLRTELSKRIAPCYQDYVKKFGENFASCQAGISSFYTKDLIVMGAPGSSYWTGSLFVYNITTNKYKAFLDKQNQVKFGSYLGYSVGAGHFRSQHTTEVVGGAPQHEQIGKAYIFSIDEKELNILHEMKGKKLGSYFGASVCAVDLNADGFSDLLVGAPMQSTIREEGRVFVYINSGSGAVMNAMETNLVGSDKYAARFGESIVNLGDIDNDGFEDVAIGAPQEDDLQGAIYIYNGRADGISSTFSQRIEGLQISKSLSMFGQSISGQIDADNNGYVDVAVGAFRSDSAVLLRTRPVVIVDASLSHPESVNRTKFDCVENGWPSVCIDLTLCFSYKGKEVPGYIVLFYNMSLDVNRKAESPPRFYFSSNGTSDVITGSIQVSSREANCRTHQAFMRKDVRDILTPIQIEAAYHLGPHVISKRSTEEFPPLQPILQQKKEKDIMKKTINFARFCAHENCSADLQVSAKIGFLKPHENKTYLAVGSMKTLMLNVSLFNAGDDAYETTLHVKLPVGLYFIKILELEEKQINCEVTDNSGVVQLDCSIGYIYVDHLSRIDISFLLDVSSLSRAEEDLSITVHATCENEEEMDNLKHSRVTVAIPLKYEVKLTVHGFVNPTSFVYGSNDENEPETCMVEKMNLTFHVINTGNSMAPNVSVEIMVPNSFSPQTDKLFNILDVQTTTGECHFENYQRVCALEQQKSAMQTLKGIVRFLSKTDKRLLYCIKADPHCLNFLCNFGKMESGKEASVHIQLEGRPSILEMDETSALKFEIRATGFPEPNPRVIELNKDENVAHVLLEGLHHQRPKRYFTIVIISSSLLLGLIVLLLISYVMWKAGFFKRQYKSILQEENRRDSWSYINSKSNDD
Chain of Beta-2 adrenergic receptor (Homo sapiens) (P07550 whole entry, looked up): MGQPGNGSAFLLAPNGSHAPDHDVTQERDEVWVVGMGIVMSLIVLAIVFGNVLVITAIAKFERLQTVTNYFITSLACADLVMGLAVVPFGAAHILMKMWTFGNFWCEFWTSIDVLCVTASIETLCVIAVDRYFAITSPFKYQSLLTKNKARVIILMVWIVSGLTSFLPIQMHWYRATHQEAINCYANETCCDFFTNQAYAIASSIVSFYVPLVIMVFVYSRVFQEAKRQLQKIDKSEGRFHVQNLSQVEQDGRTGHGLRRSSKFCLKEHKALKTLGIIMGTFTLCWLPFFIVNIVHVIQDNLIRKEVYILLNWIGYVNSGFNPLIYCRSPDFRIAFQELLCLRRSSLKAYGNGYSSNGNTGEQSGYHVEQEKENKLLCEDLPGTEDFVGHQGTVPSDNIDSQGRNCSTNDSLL

CC(=O)Nc1ccc(S(=O)(=O)c2ccc(N)cc2)cc1
101%: GFP response vs DMSO [6, 32] | GFP response, % of DMSO [10, 32]
102%: GFP response, % of DMSO [10, 33]
104%: GFP response vs DMSO [6, 33]
active: percent response of DMSO control [3] 136%
inactive: percent of DMSO control GFP [1] 97.9% | GFP response vs DMSO [2] 126% | GFP response vs DMSO [4] 77.6% | GFP response, % of DMSO [5] 85.4% | GFP response vs DMSO [6] 103% | GFP response relative to DMSO [7] 105% | GFP response vs DMSO [8] 102% | GFP response, % of DMSO [9] 105% | GFP response, % of DMSO [10] 102% | vesicle binding response [11] 203% | inhibition [12] 17.1% | superoxide response (% of plate) [13] 110% | aptamer binding inhibition [14] 0% | response [15] -3.74% | inhibition [16] -5.82% | response [17] -1.44% | binding (% of control) [18] 101% | efflux inhibition (fraction of control) [19] 0.05 | inhibition [20] 8% | differentiation response [21] 9.01%
106%: GFP response relative to DMSO [7, 35]
103%: GFP response relative to DMSO [7, 34]
62.6%: double positive events [11]

COc1ccccc1-n1c(-c2cc(-c3ccco3)[nH]n2)n[nH]c1=S
inactive: inhibition [26] 0.5% | binding response (% of control) [27] 83.6% | response (percent of control binding) [28] 99.5% | response (% of control binding) [29] 82.6% | binding response (% of control) [30] 98.3% | response (percent of control binding) [31] 68.6%
531%: RGS19–Galpha-o binding response [23]
6.3%: RGS8–Galpha-o binding response [25]
-1.14%: RGS16–Galpha-o binding response [22]
-527%: RGS7–Galpha-o binding response [24]

CCCCOC(=O)Cn1c(=N)n(CCN(CC)CC)c2ccccc21
165%: RGS7–Galpha-o binding response [24]
-255%: RGS19–Galpha-o binding response [23]
127%: RGS8–Galpha-o binding response [25]
inactive: inhibition [26] -1.7% | binding response (% of control) [27] 101% | response (percent of control binding) [28] 95.7% | response (% of control binding) [29] 101% | binding response (% of control) [30] 97.5% | response (percent of control binding) [31] 101%
0%: RGS16–Galpha-o binding response [22]

COc1cc2c(cc1OC)C(c1ccccc1)=NCC2
inactive: percent of DMSO control GFP [1] 92.2% | percent response of DMSO control [3] 103% | GFP response vs DMSO [4] 84.2% | GFP response, % of DMSO [5] 97.7% | GFP response vs DMSO [6] 98.2% | GFP response relative to DMSO [7] 88.9% | GFP response vs DMSO [8] 100% | GFP response, % of DMSO [9] 98.3% | GFP response, % of DMSO [10] 103% | vesicle binding response [11] 202% | inhibition [12] 2.58% | superoxide response (% of plate) [13] 93.7% | aptamer binding inhibition [14] 3% | response [15] 2.38% | inhibition [16] 6.17% | response [17] -0.17% | binding (% of control) [18] 99% | efflux inhibition (fraction of control) [19] 0.34 | inhibition [20] 6% | differentiation response [21] 1.64%
88%: GFP response relative to DMSO [7, 34]
99.7%: GFP response vs DMSO [6, 33]
102%: GFP response, % of DMSO [10, 33]
106%: GFP response, % of DMSO [10, 32]
active: GFP response vs DMSO [2] 144%
97.6%: GFP response vs DMSO [6, 32]
59.5%: double positive events [11]
87.6%: GFP response relative to DMSO [7, 35]

Cc1ncoc1C(=O)NCCC(c1ccccc1)c1ccccc1
inactive: inhibition [26] 0.1% | binding response (% of control) [27] 101% | response (percent of control binding) [28] 110% | response (% of control binding) [29] 101% | binding response (% of control) [30] 103% | response (percent of control binding) [31] 111%

C=CCNc1nc(N)c(C(=C(C#N)C#N)c2ccccc2)s1
inactive: inhibition [26] 0.8% | binding response (% of control) [27] 98.2% | response (percent of control binding) [28] 87.1% | response (% of control binding) [29] 99% | binding response (% of control) [30] 95.9% | response (percent of control binding) [31] 113%
